The values that follow come from the supplement of paper PMC9262897, “Low-cost anti-mycobacterial drug discovery using engineered E. coli” (Nature Communications, 2022).

The structures appear in SMILES notation. Structures can show the parent of a compound that is named as a salt. ± gives the standard deviation of the averaged measurements.

What all share (assay): growth (OD600 after 10 h); higher = more growth (less inhibition)
Experiment [1] relates to E. coli TESEC Alr+ wild-type control. As to conditions: compound 0.1 mM; raw OD600 reference: median of DMSO wells 0.241, cell-free background 0.041. Here is the method: (§1)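 TESEC Mtb Alr E. coli, or the Alr+ wild-type control, in 384-well plates with Prestwick library compounds at 0.1 mM and 1% DMSO, across arabinose induction levels of 1E3 to 1E7 nM. Growth is read as OD600 after 10 h at 37 °C in triplicate biological replicates.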

Experiment [2] concerns E. coli TESEC Mtb Alr. The following applies: compound 0.1 mM. Here is the method: as §1
Experiment [3] has as its system E. coli TESEC Mtb Asd. As to conditions: compound 0.1 mM. Here is the method: (§2)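 TESEC E. coli strains in which the native enzyme is deleted and replaced by arabinose-inducible Mtb Asd, DapB, CysH or TrpD, each grown in its selective medium. Strains were screened against the Prestwick library at 0.1 mM and 1% DMSO in 384-well format at low and high arabinose induction. Growth is read as OD600 after 10 h in triplicate.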

Experiment [4] relates to E. coli TESEC Mtb DapB. As to conditions: compound 0.1 mM. Here is the method:
as §2

Experiment [5] deals with E. coli TESEC Mtb Alr. The following applies: compound 0.1 mM. Here is the method:
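TESEC Mtb Alr E. coli (ΔaraC ΔtolC ΔentC Δalr ΔdadX, arabinose-inducible Mtb Alr) or the Alr+ wild-type control strain, grown in defined M9-fructose medium without D-alanine in 96-well plates with Prestwick library compounds at 0.1 mM and 1% DMSO. Low Alr induction is 0.1 µM arabinose and high induction is 10 mM arabinose.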
This is another data set of the same source.

Where [6] appears, read: arabinose 1000 nM, raw OD600 reference: median of DMSO wells 0.294, cell-free background 0.041.
Setting [7] is: arabinose 10000 nM, raw OD600 reference: median of DMSO wells 0.264, cell-free background 0.041.
The mark [8] stands for this setting: arabinose 100000 nM, raw OD600 reference: median of DMSO wells 0.201, cell-free background 0.041.
The mark [9] stands for this setting: arabinose 1000000 nM, raw OD600 reference: median of DMSO wells 0.193, cell-free background 0.041.
[10] abbreviates: arabinose 10000000 nM, raw OD600 reference: median of DMSO wells 0.146, cell-free background 0.041.
Where [11] appears, read: arabinose induction (level): High, raw OD600 reference: median of DMSO wells 0.331, cell-free background 0.041.
Where [12] appears, read: arabinose induction (level): Low, raw OD600 reference: median of DMSO wells 0.417, cell-free background 0.041.
Setting [13] is: arabinose induction (level): High, raw OD600 reference: median of DMSO wells […], cell-free background 0.041.
Where [14] appears, read: arabinose induction (level): Low, raw OD600 reference: median of DMSO wells 0.227, cell-free background 0.041.
[15] abbreviates: arabinose 100 nM, raw OD600 reference: median of DMSO wells 0.413, cell-free background 0.052.
Setting [16] is: arabinose 10000000 nM, raw OD600 reference: median of DMSO wells […], cell-free background 0.052.

Consider `COc1cccc2c1C(=O)c1c(O)c3c(c(O)c1C2=O)C[C@@](O)(C(=O)CO)C[C@@H]3O[C@H]1C[C@H](N)[C@@H](O)[C@H](C)O1` [Epirubicin hydrochloride], for which the growth amounted to 0.04433 ± 0.00032 in experiment [1]; 0.0453 ± 0.0011 in experiment [2] (setting [6]); 0.04623 ± 0.00032 in experiment [2] (setting [7]); 0.0469 ± 0.0005 in experiment [2] (setting [8]); 0.0457 ± 0.00068 in experiment [2] (setting [9]); 0.0453 ± 0.0005 in experiment [2] (setting [10]). Besides, the growth in experiment [3] (setting [11]) was 0.068 ± 0.0071; in experiment [3] (setting [12]), 0.0576 ± 0.0035; in experiment [4] (setting [13]) it was 0.0567 ± 0.0034; in experiment [4] (setting [14]) it was 0.0562 ± 0.0015; in experiment [5] (setting [15]), 0.0587 ± 0.0013; in experiment [5] (setting [16]), 0.0582 ± 0.00053.

As to `COc1cc(Cc2cnc(N)nc2N)cc(OC)c1OC` [Trimethoprim], the growth came to 0.0601 ± 0.0005 in experiment [1]; 0.04863 ± 0.00047 in experiment [2] (setting [6]); 0.0442 ± 0.00076 in experiment [2] (setting [7]); 0.04953 ± 0.00035 in experiment [2] (setting [8]); 0.04553 ± 0.0004 in experiment [2] (setting [9]); 0.0534 ± 0.00081 in experiment [2] (setting [10]). Further, the growth in experiment [3] (setting [11]) was determined as 0.0958 ± 0.044; in experiment [3] (setting [12]), 0.0867 ± 0.014; in experiment [4] (setting [13]) it was 0.0742 ± 0.0018; in experiment [4] (setting [14]), 0.0572 ± 0.0041; in experiment [5] (setting [15]), 0.0922 ± 0.026; in experiment [5] (setting [16]) it was 0.0701 ± 0.0035.

For the compound `COC(=O)C1=C(C)NC(C)=C(C(=O)OC2CCCN(Cc3ccccc3)C2)C1c1cccc([N+](=O)[O-])c1` (stereo not drawn) [Benidipine hydrochloride], the growth came to 0.184 ± 0.005 in experiment [1]; 0.148 ± 0.005 in experiment [2] (setting [6]); 0.177 ± 0.012 in experiment [2] (setting [7]); 0.168 ± 0.011 in experiment [2] (setting [8]); 0.107 ± 0.0056 in experiment [2] (setting [9]); 0.119 ± 0.024 in experiment [2] (setting [10]). The growth in experiment [3] (setting [11]) was 0.162 ± 0.0021; in experiment [3] (setting [12]), 0.157 ± 0.0085; in experiment [4] (setting [13]) it was 0.17 ± 0.022; in experiment [4] (setting [14]), 0.192 ± 0.016; in experiment [5] (setting [15]), 0.353 ± 0.018; in experiment [5] (setting [16]) it was 0.122 ± 0.028.

Turning to `CC(O)(P(=O)(O)O)P(=O)(O)O` [Etidronic acid, disodium salt], the growth in experiment [1] is 0.261 ± 0.021; in experiment [2] (setting [6]) it was 0.331 ± 0.0087; in experiment [2] (setting [7]), 0.275 ± 0.0062; in experiment [2] (setting [8]), 0.20943 ± 0.00012; in experiment [2] (setting [9]), 0.184 ± 0.0041; in experiment [2] (setting [10]), 0.159 ± 0.003. Also, the growth was 0.474 ± 0.015 in experiment [3] (setting [11]); 0.426 ± 0.068 in experiment [3] (setting [12]); 0.216 ± 0.003 in experiment [4] (setting [13]); 0.26 ± 0.015 in experiment [4] (setting [14]); 0.415 ± 0.021 in experiment [5] (setting [15]); 0.261 ± 0.056 in experiment [5] (setting [16]).
